Out of some 5,500 compounds screened, about 2,000 (36%) were called active. Inconclusive results (about 18%) are left out. No stated cut-off is given here; in the data, active means normalized growth mostly below about 0.91 (no sharp cut-off); inconclusive means no clear call, values can overlap the other calls; inactive means mostly above about 0.92. Some of the results follow.
Experiment: chemical genetic growth profiling, strain panel (AID 1159580);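 further: tested at 20 µM; growth read once vehicle control cultures reached saturation at 30 °C; 1 = growth at the plate median or of vehicle wells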
Conditions: growth OD

Measured: normalized growth

Cc1cc(O)c(C)c2c1C(=O)Oc1c(C)c(O)c(C(=O)O)c(C)c1O2
inactive: S. cerevisiae deletion strains, locus YAL013W, strain DEP1, stronger effect = lower value 0.997 | S. cerevisiae deletion strains, locus YBR021W, strain FUR4, stronger effect = lower value 0.966 | S. cerevisiae deletion strains, locus YBR229C, strain ROT2, stronger effect = lower value 0.993 | S. cerevisiae deletion strains, locus YCL029C, strain bik1, stronger effect = lower value 0.973 | S. cerevisiae deletion strains, locus YDL035C, strain GPR1, stronger effect = lower value 0.998 | S. cerevisiae deletion strains, locus YDL074C, strain BRE1, stronger effect = lower value 1 | S. cerevisiae deletion strains, locus YDL101C, strain DUN1, stronger effect = lower value 0.988 | S. cerevisiae deletion strains, locus YDL134C, strain PPH21, stronger effect = lower value 0.98 | S. cerevisiae deletion strains, locus YDL185W, strain tfp1, stronger effect = lower value 0.989 | S. cerevisiae deletion strains, locus YDL192W, strain arf1, stronger effect = lower value 0.983 | S. cerevisiae deletion strains, locus YDR101C, strain arx1, stronger effect = lower value 0.974 | S. cerevisiae deletion strains, locus YDR150W, strain NUM1, stronger effect = lower value 0.999 | S. cerevisiae deletion strains, locus YDR162C, strain NBP2, stronger effect = lower value 1.02 | S. cerevisiae deletion strains, locus YDR318W, strain mcm21, stronger effect = lower value 0.971 | S. cerevisiae deletion strains, locus YDR388W, stronger effect = lower value 0.98 | S. cerevisiae deletion strains, locus YDR502C, strain sam2, stronger effect = lower value 0.982 | S. cerevisiae deletion strains, locus YEL061C, strain CIN8, stronger effect = lower value 1 | S. cerevisiae deletion strains, locus YER110C, stronger effect = lower value 0.978 | S. cerevisiae deletion strains, locus YER155C, strain BEM2, stronger effect = lower value 0.991 | S. cerevisiae deletion strains, locus YER167W, strain BCK2, stronger effect = lower value 0.994 | S. cerevisiae deletion strains, locus YGL078C, strain dbp3, stronger effect = lower value 0.968 | S. cerevisiae deletion strains, locus YGL086W, strain mad1, stronger effect = lower value 0.977 | S. cerevisiae deletion strains, locus YGL248W, strain PDE1, stronger effect = lower value 0.989 | S. cerevisiae deletion strains, locus YGR078C, strain PAC10, stronger effect = lower value 1.01 | S. cerevisiae deletion strains, locus YGR135W, strain pre9, stronger effect = lower value 1 | S. cerevisiae deletion strains, locus YGR229C, strain SMI1, stronger effect = lower value 1.01 | S. cerevisiae deletion strains, locus YGR252W, strain gcn5, stronger effect = lower value 0.961 | S. cerevisiae deletion strains, locus YHR030C, strain SLT2, stronger effect = lower value 0.989 | S. cerevisiae deletion strains, locus YHR079C, strain IRE1 (second series), stronger effect = lower value 0.982 | S. cerevisiae deletion strains, locus YHR094C, strain hxt1, stronger effect = lower value 0.979 | S. cerevisiae deletion strains, locus YHR129C, strain ARP1, stronger effect = lower value 0.997 | S. cerevisiae deletion strains, locus YHR200W, strain rpn10, stronger effect = lower value 0.978 | S. cerevisiae deletion strains, locus YIL066C, strain RNR3, stronger effect = lower value 0.988 | S. cerevisiae deletion strains, locus YIL073C, strain SPO22, stronger effect = lower value 0.999 | S. cerevisiae deletion strains, locus YIL125W, strain kgd1, stronger effect = lower value 0.983 | S. cerevisiae deletion strains, locus YIR030C, strain dcg1, stronger effect = lower value 0.991 | S. cerevisiae deletion strains, locus YJL095W, strain BCK1, stronger effect = lower value 1.01 | S. cerevisiae deletion strains, locus YJL134W, strain LCB3, stronger effect = lower value 0.989 | S. cerevisiae deletion strains, locus YJL168C, strain set2, stronger effect = lower value 0.974 | S. cerevisiae deletion strains, locus YJL187C, strain SWE1 (second series), stronger effect = lower value 0.988 | S. cerevisiae deletion strains, locus YJR043C, strain POL32, stronger effect = lower value 1.01 | S. cerevisiae deletion strains, locus YJR075W, strain HOC1, stronger effect = lower value 1.01 | S. cerevisiae deletion strains, locus YKL009W, strain mrt4, stronger effect = lower value 0.964 | S. cerevisiae deletion strains, locus YKL068W, stronger effect = lower value 0.985 | S. cerevisiae deletion strains, locus YKL085W, strain MDH1 (second series), stronger effect = lower value 0.992 | S. cerevisiae deletion strains, locus YKL085W, strain MDH1, stronger effect = lower value 0.992 | S. cerevisiae deletion strains, locus YKL190W, strain CNB1, stronger effect = lower value 1 | S. cerevisiae deletion strains, locus YKR001C, strain vps1, stronger effect = lower value 0.982 | S. cerevisiae deletion strains, locus YLR039C, strain RIC1, stronger effect = lower value 1.01 | S. cerevisiae deletion strains, locus YLR058C, strain SHM2, stronger effect = lower value 0.997 | S. cerevisiae deletion strains, locus YLR102C, strain apc9, stronger effect = lower value 0.988 | S. cerevisiae deletion strains, locus YLR262C, strain YPT6, stronger effect = lower value 1 | S. cerevisiae deletion strains, locus YLR268W, strain sec22, stronger effect = lower value 0.99 | S. cerevisiae deletion strains, locus YLR330W, strain CHS5, stronger effect = lower value 0.998 | S. cerevisiae deletion strains, locus YLR342W, strain FKS1 (second series), stronger effect = lower value 0.983 | S. cerevisiae deletion strains, locus YLR371W, strain rom2, stronger effect = lower value 0.976 | S. cerevisiae deletion strains, locus YLR418C, strain cdc73, stronger effect = lower value 0.974 | S. cerevisiae deletion strains, locus YML016C, strain PPZ1, stronger effect = lower value 0.99 | S. cerevisiae deletion strains, locus YML032C, strain rad52, stronger effect = lower value 0.965 | S. cerevisiae deletion strains, locus YML124C, strain tub3, stronger effect = lower value 0.991 | S. cerevisiae deletion strains, locus YMR078C, strain ctf18, stronger effect = lower value 0.973 | S. cerevisiae deletion strains, locus YMR223W, strain ubp8, stronger effect = lower value 0.966 | S. cerevisiae deletion strains, locus YMR263W, strain SAP30, stronger effect = lower value 1 | S. cerevisiae deletion strains, locus YMR307W, strain GAS1, stronger effect = lower value 0.976 | S. cerevisiae deletion strains, locus YNL067W, strain RPL9B, stronger effect = lower value 1 | S. cerevisiae deletion strains, locus YNL128W, strain TEP1, stronger effect = lower value 0.998 | S. cerevisiae deletion strains, locus YNL153C, strain GIM3, stronger effect = lower value 1 | S. cerevisiae deletion strains, locus YNL233W, strain BNI4, stronger effect = lower value 0.997 | S. cerevisiae deletion strains, locus YNL250W, strain rad50, stronger effect = lower value 0.972 | S. cerevisiae deletion strains, locus YNL271C, strain bni1, stronger effect = lower value 0.966 | S. cerevisiae deletion strains, locus YNL298W, strain CLA4, stronger effect = lower value 0.967 | S. cerevisiae deletion strains, locus YNL307C, strain MCK1, stronger effect = lower value 0.972 | S. cerevisiae deletion strains, locus YNL322C, strain KRE1, stronger effect = lower value 1 | S. cerevisiae deletion strains, locus YNR052C, strain pop2, stronger effect = lower value 0.967 | S. cerevisiae deletion strains, locus YOL006C, strain TOP1, stronger effect = lower value 0.986 | S. cerevisiae deletion strains, locus YOL012C, strain htz1 0.731 | S. cerevisiae deletion strains, locus YOL147C, strain pex11, stronger effect = lower value 0.988 | S. cerevisiae deletion strains, locus YOR061W, strain CKA2, stronger effect = lower value 0.99 | S. cerevisiae deletion strains, locus YOR069W, strain VPS5, stronger effect = lower value 0.99 | S. cerevisiae deletion strains, locus YOR136W, strain idh2, stronger effect = lower value 0.979 | S. cerevisiae deletion strains, locus YOR144C, strain elg1, stronger effect = lower value 0.985 | S. cerevisiae deletion strains, locus YOR184W, strain ser1, stronger effect = lower value 0.942 | S. cerevisiae deletion strains, locus YOR316C, strain cot1, stronger effect = lower value 0.977 | S. cerevisiae deletion strains, locus YPL055C, strain LGE1, stronger effect = lower value 1.04 | S. cerevisiae deletion strains, locus YPL241C, strain CIN2, stronger effect = lower value 0.972 | S. cerevisiae deletion strains, locus YPR119W, strain clb2, stronger effect = lower value 0.979 | S. cerevisiae deletion strains, locus YPR141C, strain kar3, stronger effect = lower value 0.972 | S. cerevisiae deletion strains, locus YPR163C, strain tif3, stronger effect = lower value 0.983 | S. cerevisiae deletion strains, locus YPR167C, strain met16, stronger effect = lower value 0.985 | S. cerevisiae deletion strains, strain wtn01, stronger effect = lower value 0.98 | S. cerevisiae strains, strain wild type, stronger effect = lower value 1

Reference: PubChem BioAssay AID1159580 (chemical genetic matrix, 2015)
